# KB-3-1 tox: KB-3-1 parental cell cytotoxicity; KB-3-1 viability, CellTiter-Glo ATP luminescence, 72 h; Potency, µM (highest dose often 46.1 µM), most hits filed as cytotoxic; hit rate 1.4% among 400,000; AID 1347075; also: nearly all actives have a fitted effect of over 60% in size
#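 Viability of parental KB-3-1 cells, measured by CellTiter-Glo luminescence, followed a 72 h incubation at 37 °C with pinned compounds in phenol-red-free DMEM containing 10% FBS.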
# HT1080NT lethal: kills 2HG-producing HT-1080-NT fibrosarcoma cells | Potency, µM (doses to about 46.1 µM), without a hit: at the top dose activity, negative = less viability, actives largely listed as cytotoxic | hit rate 1.6% among 360,000 | HT-1080-NT fibrosarcoma viability, CellTiter-Glo ATP luminescence, 48 h;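 also: NT is the 2HG producing partner of a matched IDH1 knockdown line; 0% = DMSO-treated cells and -100% = media-only wells without cells; nearly all actives have a fitted effect of over 55% in size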
#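 Viability of the 2HG-overproducing fibrosarcoma line after 48 hours of compound exposure at 37 degrees C was determined by luminescence with CellTiter-Glo, and concentration-effect curves were then fitted and categorized.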
# TDP1 cell CPT: DT40-hTDP1 cell growth loss with CPT | chicken DT40 Tdp1-/-;hTDP1 cells + 20 nM CPT, ATP luminescence, 48 h | Potency, µM (top dose mostly 46.2 µM), without a hit: at the top dose activity change, negative = growth inhibition, usual class: inhibitors | hit rate 12% among 420,000 | AID 686979; also: nearly all actives have a fitted effect of over 55% in size
#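 Chicken DT40 Tdp1-/- cells complemented with human TDP1, 400 cells/well, exposed to compounds plus 20 nM camptothecin for at least 48 h at 37 C; viability read as ATP content by CellTiter-Glo luminescence.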
# TDP1 cell noCPT: qHTS for Inhibitors of human tyrosyl-DNA phosphodiesterase 1 (TDP1): qHTS in cells in absence of CPT. DT40 Tdp1-/- hTDP1 cells, no CPT, ATP luminescence, 48 h. Potency, µM (doses to about 46.2 µM), inactives show at the highest dose activity change, negative = growth inhibition, hits mostly inhibitors. hit rate 15% among 420,000; also: nearly all actives have a fitted effect of over 55% in size
#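 A cellular qHTS used chicken DT40 cells lacking endogenous Tdp1 but carrying stably transfected human TDP1. Compounds were applied without camptothecin, and cell growth kinetics were judged by ATP-dependent luminescence after ≥48 hr.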
# KB-V1 cytotox: kills drug-selected multidrug resistant KB-V1 cells; KB-V1 MDR cells viability, CellTiter-Glo, 72 h; Potency, µM (top dose mostly 46.1 µM), actives largely listed as cytotoxic; hit rate 3.4% among 400,000; AID 1347076; also: nearly all actives have a fitted effect of over 60% in size
#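 Cytotoxicity via CellTiter-Glo luminescence after 72 h compound exposure at 37 degrees C. Cells: drug-selected KB-V1 line, DMEM phenol-red free plus 10% FBS. Compounds tested at multiple concentrations; normalized data fitted to concentration-effect curves.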
# HT1080 IDH1KD tx: toxicity to HT-1080 IDH1 knockdown cells (counter line); HT-1080 IDH1 knockdown viability, ATP luminescence, 48 h; Potency, µM (titrated, usually from 46.1 µM), for the others: top-dose activity, negative = toxicity, actives largely listed as cytotoxic; hit rate 2% among 360,000; AID 686971;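 also: 0% = DMSO wells and -100% = cell-free medium wells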
#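 HT-1080-IDH1KD cells (IDH1 knocked down), 750/well in RPMI with 5% FBS, treated with compound 48 h at 37 degrees C. Viability by CellTiter-Glo luminescence, normalised to DMSO and no-cell wells; concentration-response curves classed.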
# The depositor's hits bear a star; i = inactive; ? = inconclusive; . = no result shown; [ ] = another dose, or the depositor's remark. Sampled rows, rich in hits. Any-hit rate of the full collection: about 19%. Calls follow the shape of the dose curve; as a rule, active = well fitted curve in the direction sought with a large enough effect; inconclusive = small, poorly fitted or top-dose-only effect, or another doubt; inactive = no such curve, though single readings can be large; an effect the other way counts as inactive or inconclusive. Unless noted, % is scaled to controls: 0 for no effect and ±100 for the full control effect; potency is read from the fitted curve at half-maximal effect.
SMILES,KB-3-1 tox,HT1080NT lethal,TDP1 cell CPT,TDP1 cell noCPT,KB-V1 cytotox,HT1080 IDH1KD tx
COC(=O)c1c(C)oc2ccc(N(C(=O)c3ccncc3)S(=O)(=O)c3ccc4ccccc4c3)cc12,?,?,23.1µM*,14.6µM*,?,?
CC(=O)c1ccc(OCCCC(=O)NNC(=O)c2ccccn2)cc1,?,-1.6%[9.24 µM],?,14.6µM*,i,?
CC(=O)N1c2ccc(S(=O)(=O)NCCC(=O)NC3CCC(C)CC3)cc2CC1C (configuration not stated),i,6.3%,-18.0%,-8.1%,i,12.2%
Cc1ccccc1N1CCN(C2CCCN(C(=O)c3ccc(Cl)s3)C2)CC1 (configuration not stated),i,4.8%,?,?,i,-2.6%
Cc1ccc(CN2CCSc3ccc(C(=O)NCC(C)c4ccccc4)cc32)cc1 (configuration not stated),i,.,?,23.1µM*,i,.
COc1ccc(OC)c(-c2cc(C(=O)N/N=C/c3cc(OC)c(OC)cc3OC)c3ccccc3n2)c1,i,0.0%,16.4µM*,9.2µM*,i,0.8%
COc1ccc(OC)c(C(=O)N(Cc2cc3cccc(C)c3nc2N2CCC(O)CC2)C2CC2)c1,.,.,3.9%[9.04 µM],?,.,.
Cc1cc(C)cc(-n2c(C)nc3cc(C(=O)NCc4ccccc4Cl)ccc32)c1,?,.,1.6%,?,i,.
Cc1cc(C)n(-c2ccc(C(=O)NCC(=O)Nc3cc(Cl)ccc3Cl)cc2)n1,i,11.3%,-18.0%,?,i,3.5%
Clc1cccc(-c2sc(Nc3ccccc3)n[n+]2-c2ccccc2)c1Cl,i,1.9%,?,18.4µM*,i,3.3%
Cc1ccc(C2C(=O)N(C3CCCCCC3)CC(=O)N2CCC2=CCCCC2)cc1 (configuration not stated),.,.,?,20.6µM*,.,.
COc1ccc(-c2cc(C(=O)Nc3ccccc3O)c3ccccc3n2)cc1OC,i,-3.0%,-29.5%,?,?,3.1%
COc1ccc(NC(=O)c2sc3cc(C(F)(F)F)cnc3c2-c2cccs2)cc1,i,-8.2%,-25.7%,-10.5%,i,-18.7%
N#C/C(=C\c1cccc([N+](=O)[O-])c1)c1ccccn1,i,-5.8%,-24.4%,14.6µM*,i,-23.1%
COc1ccc(CN2CCN(C(=O)C3CCC(CNS(=O)(=O)c4ccc(C)cc4)CC3)CC2)c(OC)c1OC (configuration not stated),i,-11.1%,?,20.6µM*,?,-2.0%
CN(CC(=O)Nc1cccc(F)c1)C(=O)c1cn(-c2ccccc2)nc1-c1ccc(Cl)cc1,i,20.6µM*,?,?,i,?
COc1ccc(-c2cc(C(=O)O)c3ccccc3n2)c(OC)c1,i,-4.0%,-10.1%,-12.4%,i,-9.5%
COc1ccc2nc(C)cc(Nc3ccc(C)cc3)c2c1,i,?,5.8µM*,?,i,?
COc1ccccc1CNCC(=O)Nc1cc(S(=O)(=O)N2CCCCCC2)ccc1Cl,i,?,?,?,?,-26.5%
COc1ccc(CNC(=O)CSc2ncc3c(n2)-c2ccc(Cl)cc2N(Cc2ccc(F)cc2)S3(=O)=O)cc1OC,i,.,11.6µM*,11.6µM*,i,.
CCn1c(SC/C=C/c2ccccc2)nnc1-c1cccs1,i,-0.8%,?,?,13µM*,0.4%
CC(=O)c1ccc(OCCCC(=O)Nc2cc(S(=O)(=O)N3CCCCC3)ccc2C)cc1,i,-13.4%,?,23.1µM*,i,-12.5%
NC(=O)CC(NC(=O)c1ccc(Br)cc1)c1ccc(NC2CCCCC2)c([N+](=O)[O-])c1 (configuration not stated),i,15.2%,14.6µM*,16.4µM*,i,7.7%
CC(CCc1ccccc1)NC(=O)c1ccc(F)cc1 (configuration not stated),i,15.8%,4.1%,-22.9%,i,7.2%
CC(O)(c1cccnc1)c1nc(-c2ccc(S(C)(=O)=O)cc2)cs1 (configuration not stated),i,18.1%,-19.8%,-2.8%,i,22.2%
SMILES,KB-3-1 tox,HT1080NT lethal,TDP1 cell CPT,TDP1 cell noCPT,KB-V1 cytotox,HT1080 IDH1KD tx
Cc1sc2c(c1C)c(=O)n(-c1cccc(C(F)(F)F)c1)c(=O)n2Cc1ccc(F)cc1,i,.,?,?,i,.
CC(C)CC(=O)Nc1nc2ccc(S(=O)(=O)N3CCOCC3)cc2s1,?,9.2µM*,13µM*,20.6µM*,?,18.4µM*
CCOC(=O)N1CCC(N2CCN(S(=O)(=O)c3ccc([N+](=O)[O-])cc3)CC2)CC1,?,2.2%,13µM*,?,i,-5.8%
Cc1nn(C)cc1C(C(=O)NC1CCCCC1)N(C(=O)Cc1cccs1)c1ccc(C(C)C)cc1 (configuration not stated),?,?,?,?,2.91µM*,?
COc1cc(Cl)c(C)cc1NC(=O)c1cnc(N2CCOCC2)c2ccccc12,?,.,10.3µM*,9.2µM*,i,.
CCc1ccc(CCC(=O)Nc2ncc(Cc3ccccc3Cl)s2)o1,?,6.51µM*,5.17µM*,5.8µM*,i,4.61µM*
CN(Cc1nc2ccccc2c(=O)[nH]1)C(=O)c1cccc(NC(=O)c2cccs2)c1,.,11.0%,?,?,.,-1.2%
C=CCn1c(SCC(=O)N(C(C)CC)C2CCS(=O)(=O)C2)nc2ccccc2c1=O (configuration not stated),i,-3.6%,?,-13.5%,i,1.0%
CC1=C(C(=O)N2CCCCCC2)CC(CC(=O)NC2CCCCC2)C(=O)N1Cc1ccc(F)cc1 (configuration not stated),.,-17.9%,?,?,i,-15.8%
CC1CCN(S(=O)(=O)c2cc(C(=O)N3CCN(c4cccc(Cl)c4)CC3)n(C)c2)CC1,16.4µM*,.,?,18.4µM*,i,.
CCOc1ccc(-c2nnn(CC(=O)NCc3ccccc3)n2)cc1,6.51µM*,-2.0%,?,?,?,-9.2%
Cc1ccc(Cl)cc1N1CCN(C(=O)c2ccc3c(c2)N(Cc2ccccc2F)C(=O)c2ccccc2S3(=O)=O)CC1,i,.,-18.4%,?,i,.
CC(=O)N(Cc1ccco1)C1(C(=O)NC2CCCCC2)CCCCC1,i,11.3%,?,?,i,4.9%
O=C(CSCc1cnn(-c2ccccc2)c1-n1cccc1)NCC1CCCO1 (configuration not stated),i,6.0%,?,?,i,3.5%
COC1=C(C)C(=O)C2=C(C1=O)C1C3CC4=C(C(=O)C(OC)=C(C)C4=O)C(CNC(=O)C(C)=O)N3C(C#N)C(C2)N1C (configuration not stated),0.103µM*,18.4µM*,0.0411µM*,0.0259µM*,2.31µM*,0.082µM*
CCOc1ccc(-c2nnn(CC(=O)NCc3ccco3)n2)cc1,?,-11.1%,?,-20.4%,?,-13.2%
CCOC(=O)C1=CCN(S(=O)(=O)c2ccccc2[N+](=O)[O-])C1c1ccc(C)cc1 (configuration not stated),i,0.3%,?,?,i,-9.9%
CCC(C)c1ccc(C(CC)NC(=O)C2CCCO2)cc1 (configuration not stated),i,?,23.1µM*,?,i,-18.8%
COc1ccc(CNC(=O)c2cc3c(s2)CN(Cc2ccccc2)C3)cc1,i,2.9%,8.2%,-2.9%,?,7.4%

# High-throughput results deposited in PubChem BioAssay by National Center for Advancing Translational Sciences (NCATS).
